{
  "source": "PubChem BioAssay AID1159580",
  "about": "(chemical genetic matrix, 2015)",
  "test": "chemical genetic growth profiling, strain panel (AID 1159580);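 further: tested at 20 µM; growth read once vehicle control cultures reached saturation at 30 °C; 1 = growth at the plate median or of vehicle wells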",
  "details": "S. cerevisiae deletion strains, growth OD",
  "note": "Hit rate of the full screen: of about 5,500 compounds, about 2,000 (36%) were called active. Inconclusive results (about 18%) are left out. The list shows a part of the results. Values without a mark were called inactive. No stated cut-off is given here; in the data, active means normalized growth mostly below about 0.91 (no sharp cut-off); inconclusive means no clear call, values can overlap the other calls; inactive means mostly above about 0.92.",
  "data": [
    {"smiles": "CN(C)CCOC(=O)COc1ccc(Cl)cc1", "values": [
      {"measurement": "normalized growth", "setting": "locus YKL009W, strain mrt4, stronger effect = lower value", "result": 1.04},
      {"measurement": "normalized growth", "setting": "locus YKL068W, stronger effect = lower value", "result": 1},
      {"measurement": "normalized growth", "setting": "locus YKL085W, strain MDH1 (second series), stronger effect = lower value", "result": 1.01},
      {"measurement": "normalized growth", "setting": "locus YKL085W, strain MDH1, stronger effect = lower value", "result": 1.01},
      {"measurement": "normalized growth", "setting": "locus YKL160W, strain elf1, stronger effect = lower value", "result": 0.972},
      {"measurement": "normalized growth", "setting": "locus YKL190W, strain CNB1, stronger effect = lower value", "result": 1.01},
      {"measurement": "normalized growth", "setting": "locus YKR001C, strain vps1, stronger effect = lower value", "result": "1.14 [resistant] (active)"},
      {"measurement": "normalized growth", "setting": "locus YKR026C, strain gcn3, stronger effect = lower value", "result": 0.948},
      {"measurement": "normalized growth", "setting": "locus YKR091W, strain srl3, stronger effect = lower value", "result": 0.969},
      {"measurement": "normalized growth", "setting": "locus YLL001W, strain dnm1, stronger effect = lower value", "result": 0.959},
      {"measurement": "normalized growth", "setting": "locus YLL026W, stronger effect = lower value", "result": 0.969},
      {"measurement": "normalized growth", "setting": "locus YLL041C, strain sdh2, stronger effect = lower value", "result": 0.961},
      {"measurement": "normalized growth", "setting": "locus YLR027C, strain aat2, stronger effect = lower value", "result": 0.972},
      {"measurement": "normalized growth", "setting": "locus YLR039C, strain RIC1, stronger effect = lower value", "result": "1.61 [resistant] (active)"},
      {"measurement": "normalized growth", "setting": "locus YLR058C, strain SHM2, stronger effect = lower value", "result": 1.02},
      {"measurement": "normalized growth", "setting": "locus YLR102C, strain apc9, stronger effect = lower value", "result": 1.02},
      {"measurement": "normalized growth", "setting": "locus YLR113W, strain HOG1, stronger effect = lower value", "result": 0.971},
      {"measurement": "normalized growth", "setting": "locus YLR221C, strain rsa3, stronger effect = lower value", "result": 0.987},
      {"measurement": "normalized growth", "setting": "locus YLR258W, strain gsy2, stronger effect = lower value", "result": 0.965},
      {"measurement": "normalized growth", "setting": "locus YLR262C, strain YPT6 (second series), stronger effect = lower value", "result": 1.08},
      {"measurement": "normalized growth", "setting": "locus YLR262C, strain YPT6, stronger effect = lower value", "result": "1.85 [resistant] (active)"},
      {"measurement": "normalized growth", "setting": "locus YLR268W, strain sec22, stronger effect = lower value", "result": "1.15 [resistant] (active)"},
      {"measurement": "normalized growth", "setting": "locus YLR320W, strain mms22, stronger effect = lower value", "result": 1.01},
      {"measurement": "normalized growth", "setting": "locus YLR330W, strain CHS5, stronger effect = lower value", "result": 1.02},
      {"measurement": "normalized growth", "setting": "locus YLR342W, strain FKS1 (second series), stronger effect = lower value", "result": 0.953},
      {"measurement": "normalized growth", "setting": "locus YLR342W, strain FKS1, stronger effect = lower value", "result": 0.97},
      {"measurement": "normalized growth", "setting": "locus YLR357W, strain rsc2, stronger effect = lower value", "result": 1.01},
      {"measurement": "normalized growth", "setting": "locus YLR370C, strain arc18, stronger effect = lower value", "result": 0.962},
      {"measurement": "normalized growth", "setting": "locus YLR371W, strain rom2, stronger effect = lower value", "result": 1.02},
      {"measurement": "normalized growth", "setting": "locus YLR384C, strain iki3, stronger effect = lower value", "result": 0.983},
      {"measurement": "normalized growth", "setting": "locus YLR418C, strain cdc73, stronger effect = lower value", "result": "1.21 [resistant] (active)"},
      {"measurement": "normalized growth", "setting": "locus YML016C, strain PPZ1, stronger effect = lower value", "result": 1.02},
      {"measurement": "normalized growth", "setting": "locus YML032C, strain rad52, stronger effect = lower value", "result": 1.07},
      {"measurement": "normalized growth", "setting": "locus YML120C, strain ndi1, stronger effect = lower value", "result": 0.966},
      {"measurement": "normalized growth", "setting": "locus YML124C, strain tub3, stronger effect = lower value", "result": 1.04},
      {"measurement": "normalized growth", "setting": "locus YMR058W, strain fet3, stronger effect = lower value", "result": 0.976},
      {"measurement": "normalized growth", "setting": "locus YMR078C, strain ctf18, stronger effect = lower value", "result": 1.05},
      {"measurement": "normalized growth", "setting": "locus YMR125W, strain sto1, stronger effect = lower value", "result": 0.965},
      {"measurement": "normalized growth", "setting": "locus YMR129W, stronger effect = lower value", "result": 0.973},
      {"measurement": "normalized growth", "setting": "locus YMR205C, strain PFK2, stronger effect = lower value", "result": 0.986},
      {"measurement": "normalized growth", "setting": "locus YMR223W, strain ubp8, stronger effect = lower value", "result": 1.04},
      {"measurement": "normalized growth", "setting": "locus YMR231W, strain pep5, stronger effect = lower value", "result": 0.976},
      {"measurement": "normalized growth", "setting": "locus YMR263W, strain SAP30, stronger effect = lower value", "result": 1.05},
      {"measurement": "normalized growth", "setting": "locus YMR307W, strain GAS1, stronger effect = lower value", "result": 0.963},
      {"measurement": "normalized growth", "setting": "locus YNL067W, strain RPL9B, stronger effect = lower value", "result": 1.06},
      {"measurement": "normalized growth", "setting": "locus YNL071W, strain lat1, stronger effect = lower value", "result": 0.988},
      {"measurement": "normalized growth", "setting": "locus YNL128W, strain TEP1, stronger effect = lower value", "result": 1.03}
    ]}
  ]
}
